Laboratory results published in PubChem BioAssay AID1347416 (National Center for Advancing Translational Sciences (NCATS), 2020).
Out of some 4,100 compounds screened, about 1,600 (39%) were called active. Roughly 25% stayed inconclusive and do not appear here. Calls come from the whole dose curve; as a rule, active = well fitted inhibition curve with a large enough effect; inconclusive = small, poorly fitted or top-dose-only effect; inactive = no such curve, though single readings can be large or run the other way. Some of the results follow.

Assay: qHTS Validation assay for Inhibitors of Plasmodium falciparum Dd2 growth in vitro; note: nearly all actives have a fitted effect of over 70% in size
Conditions: P. falciparum Dd2 in RBCs, SYBR Green growth, 72 h; series mostly up to 28.7 µM
Source text: Malaria, a parasitic disease spread to humans through the bite of a Plasmodium infected Anopheles mosquito, continues to be a global health burden affecting millions of people, with an estimated 228 million cases and 405,000 deaths in 2018. Concerns about safety and limitations of current antimalarial treatments strongly emphasize the need to develop new therapeutic options. The scarce number of chemotypes and validated drug targets with efficacy against the liver stage, have hindered development of new antimalarials. To address this, a chemoprophylactic drug discovery effort was conducted through a combined phenotypic high-throughput asexual blood stage and liver stage screen, providing a robust foundation to identify liver-stage active lead chemotypes. Compounds were initially screened against Plasmodium falciparum Dd2 strain parasites using a in vitro SYBRGreen-1 based 72 hr proliferation assay to identify novel chemotypes to advance to liver stage assays. NIH/NCATS Early Translation Branch Assay Submitter (PI): Anton Simeonov Ph.D.
[…] Assay Protocol: PROTOCOL TABLE (as described by Inglese et al., 2007) SEQUENCE No. (e.g., 1, 2, 3, etc.); PARAMETER (e.g., Cells, Incubation, Reagent, etc.); VALUE; DESCRIPTION SEQUENCE, Parameter, Description 1; Reagent; 3 uL complete malaria growth medium, 1536 TC treated Black clear bottom plate 2; Controls; 23 nL positive control artesunate (300 nM final) to column 1; Neutral control DMSO to columns 2-4 3; Compound; 23 nL of compounds in dose response concentration (29 uM to 0.5 nM final) 4; Reagent; 5 uL malaria infected red blood cells (2.5% hematocrit final, 0.3% parasitemia 5; Time; 72 hours at 37C (5% O2, 5% CO2, 90% N2; 95% Rh) 6; Reagent; 2 uL lysis buffer/SYBRGreen-1, 25 sec shake immediately following dispense 7; Time; ~16 hours at 37C (5% O2, 5% CO2, 90% N2; 95% Rh) 8; Detector; EnVision (PerkinElmer) bottom read at 485/14nm excitation and 535/25 nm emission NOTES (numbers refer to sequence above): 1; Complete Malaria Growth Media: 1X RPMI-1640 w/L-glutamine, 5.5g/L Albumax II, 367 uM Hypoxanthine, 25 mM HEPES, 0.25% Sodium Bicarbonate, 35 uM Gentamicin sulfate 2; Controls were added using the Kalypsis Pintool (Wako USA) equipped with 1536 pinhead 3; Compounds were added in a 7-point, titration with a high final concentration of 29 uM by Pintool from seven inter-plate titrations of library plates and two DMSO control plates at the beginning and end (see Yasgar et al., 2008). 4; Red blood cells infected with Plasmodium falciparum Dd2 parasites were used. 6; Lysis buffer: 20 mM Tris-HCl, 10 mM EDTA, 0.16% Saponin, 1.6% Triton-X, 10X SYBR Green. REFERENCE: Inglese J, Shamu CE, Guy RK. 2007. Reporting data from high-throughput screening of small-molecule libraries. Nat Chem Biol. doi:10.1038/nchembio0807-438 Yasgar A, Shinn P, Jadhav A, Auld D, Michael S, Zheng W, Austin CP, Inglese J, Simeonov A. 2008. Compound Management for Quantitative High-Throughput Screening. J Lab Autom 13:79-89. doi:10.1016/j.jala.2007.12.004
Potency is the fitted concentration of half-maximal effect.

Potency, active:
COc1cccc(CC(=O)N2CCCC(CN3CCCC3)CC2)c1 (configuration not stated) 15 µM
O=C(CN1CCN(C(=O)c2ccco2)CC1)Nc1cc(Cl)ccc1Cl 5.96 µM
CC(C)c1ccccc1NC(=O)Cn1cccc1-c1nc(-c2ccccc2)no1 4.22 µM
COc1ccc(Nc2ccccc2NC(=O)c2ccccc2Br)cc1 5.96 µM
CCOC(=O)c1sc2nc3c(SCCC#N)cc(C(=O)c4cc(F)ccc4O)cn3c(=O)c2c1C 1.68 µM
CCOC(=O)N1CCc2c(sc3c2c(=O)n(CCc2ccccc2)c(=O)n3Cc2c(F)cccc2Cl)C1 2.66 µM
CCOC(=O)c1cnc2ccc(OC)cc2c1Nc1ccc(N2CCN(C)CC2)cc1 1.68 µM
COc1cc2nc(NCCc3cccc(C)c3)n3nc(-c4ccccc4)nc3c2cc1OC 0.842 µM
COc1ccc(CN2CCCn3nc(C)c(-c4ccccc4Oc4ccccc4)c32)cc1O 9.44 µM
O=S(=O)(c1ccccc1)c1nnn2c1nc(NC1CCN(Cc3ccccc3)CC1)c1cc(Cl)ccc12 2.99 µM
O=c1cc(-c2ccccc2)c2ccc3c(c2o1)CN(Cc1cccc(Cl)c1)CO3 0.842 µM
Fc1ccc(N2CCCN(CC3[C@H]4CNC[C@@H]34)CC2)cc1 (some centres not stated) 8.41 µM
O=C(c1cc(NC(=O)C23CC4CC(CC(C4)C2)C3)cc(NC(=O)C23CC4CC(CC(C4)C2)C3)c1)N1CCCCC1 5.96 µM
CCOc1cc(C(=O)N2CCC(CC3CC(c4cccc(Br)c4)=NO3)(C(=O)NCC3CCCCC3)CC2)cc(OCC)c1OCC (configuration not stated) 1.68 µM
O=C(Nc1ccc2c(N3CCOCC3)ncnc2c1)c1ccc(Br)o1 2.66 µM
CCOc1ccccc1CN1CCC2(CCN(CCC(C)C)CC2)Oc2ccccc21 3.35 µM
Cc1ccc([S+](=O)([O-])N2CCC3(CCN(Cc4cccs4)c4ccccc4O3)CC2)cc1 18.8 µM
Cc1cc(C(C)c2ccccc2)c(O)c(CN2CCOCC2)c1C (configuration not stated) 2.99 µM
CCCCCCCNC(=O)C1(CC2CC(c3ccc(Cl)cc3)=NO2)CCN(C(=O)c2cc(OCC)c(OCC)c(OCC)c2)CC1 (configuration not stated) 3.35 µM
Nc1nc2[nH]cc(CCc3ccc(C(=O)N[C@@H](CCC(=O)O)C(=O)O)cc3)c2c(=O)[nH]1 7.5 µM
CCCCn1c(=N)c(C(=O)NC2CCCCC2)cc2c(=O)n3cccc(C)c3nc21 1.5 µM
CCOC(=O)c1ccccc1NC1c2ccccc2C(=O)N1C1CCN(C(=O)OCC)CC1 (configuration not stated) 13.3 µM

Potency, inactive:
COc1ccc(CNC(=O)N2CCCC(CN3CCCC3)CC2)cc1 (configuration not stated)
COc1ccc(CCNC(=O)c2cc3c(=O)n4cccc(C)c4nc3n(CC3CCCO3)c2=N)cc1 (configuration not stated)
COc1ccc(CN2CCCC3(CNc4ccccc4[S+](=O)([O-])N3)C2)cc1 (configuration not stated)
CC1CN(C(=O)Nc2ccc(C(=O)NCCc3ccccc3)cc2)c2ccccc2S1 (configuration not stated)
COC(=O)C1C2C=CC3(CN(Cc4cccs4)C(=O)C13)O2 (configuration not stated)
CN(C(=O)c1ccc2c(c1)N(Cc1ccc(F)cc1)C(=O)c1ccccc1S2(=O)=O)C1CCCCC1
Cc1ccc(C)c(-c2cc3c(=O)n(CCNC(=O)c4cccc(F)c4)ccn3n2)c1
Cc1ccc2[nH]c(C(=O)Nc3ccc(F)cc3)cc2c1
O=C(NCc1ccccn1)C1c2ccccc2C(=O)N(C2CCCC2)C12CCCCC2 (configuration not stated)
COc1ccc(-c2csc(NC(=O)C(CC(=O)O)N3CCOCC3)n2)cc1 (configuration not stated)
CCN(Cc1nc2ccccc2n1C)c1ccccc1
Cc1ccc2c(c1)c(C(=O)N1CCC3(CCNC(=O)CC3)CC1)nn2C
CC(C)c1noc(-c2cccn3c(CNC(=O)c4nccc5ccccc45)nnc23)n1
Cc1ccc(NC(=O)CCSc2nc(-c3ccco3)cc(C(F)(F)F)n2)cc1F
CCOC(=O)c1cccc(NC(=O)C2=C(C)C(=O)OC23CCCCC3)c1
CN(C)C(=O)C1CN(C(=O)NC2CCCCC2)CC12CCOCC2 (configuration not stated)
CC(C)OC(=O)c1cccc(NC(=O)Cn2nnc3sc4c(c3c2=O)CCCC4)c1
O=C(c1ccc2ncccc2c1)N1CCc2c(nc3cc[nH]n3c2=O)C1
Cc1cccc(NC(=O)CN(c2ccc(F)cc2)S(C)(=O)=O)c1
Cc1ccc(C2Cn3nnc(-c4noc(CNC(=O)c5ccccc5)n4)c3CO2)cc1 (configuration not stated)
CC(C)NC(=O)N1Cc2[nH]cnc2C[C@H]1C(=O)NCc1ccc(Cl)cc1
Cn1cc(C(=O)NCC2CN([S+](=O)([O-])c3ccccc3Cl)CC23CN(c2ccccc2)C3)cn1 (configuration not stated)
O=C(c1ccccc1F)N1CCCC2(C1)C(=NC1CCCC1)NC(=O)N2c1cc(F)cc(F)c1 (configuration not stated)
CCc1ccc(N2CC(c3noc(-c4nccc5ccccc45)n3)CC2=O)cc1 (configuration not stated)
CCOc1ccc(-c2cc3c(=O)n(CCNC(=O)c4ccc(OC)c(F)c4)ccn3n2)cc1
Cc1ccc(C(=O)NCCn2c(C)cc3ccccc32)cc1C
COc1ccc(C(=O)N2CCN3C(=O)N(C4CCOCC4)C[C@H]3C2)cc1
COc1ccc2c(C)c(C(=O)N3CC(Oc4c(C)cccc4C)C3)oc2c1
COc1nc2c(cc1CNC(=O)C(C)(C)OC)C(=O)N(CCc1ccccn1)C2
O=C1COc2ccc(-c3ccsc3)nc2CN1
O=C(c1ccc2c(c1)N(Cc1ccc(Cl)cc1)C(=O)c1ccccc1S2(=O)=O)N1CCCC1
CCCc1noc(-c2cn(C3CCN(C(=O)Cc4cccc(F)c4)CC3)nn2)n1
CCn1cc(CN2CCN(C(=O)c3ccsc3)CC2)ccc1=O
OC(C[n+]1ccccc1)c1ccccc1 (configuration not stated)
C=CCc1c(C)[nH]c2ccc(C)cc2c1=O
